The target of assay [1] is Cytochrome P450 3A7 (Homo sapiens) (UniProt P24462). Kind of assay: Cytochrome P450 family 3 subfamily A member 7 (CYP3A7) small molecule antagonists: luciferase biochemical qHTS assay (AID 1963596). Note: % is set by controls: 0 for no effect and ±100 for the full control effect; nearly all actives have a fitted effect of over 40% in size. As to conditions: P450-Glo CYP3A7 enzyme luminescence, 1 h; series mostly up to 57.4 µM. Summed up: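 In this luminescent screen, enzyme and proluciferin substrate meet test compound for 10 min before NADPH regeneration solution drives a 1 h room-temperature reaction; detection reagent halts turnover and luminescence is read 20 min later.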

A short description of assay [2]: Viability qHTS for spleen associated tyrosine kinase inhibitor (SYKi) naive MV4-11 cells (AID 1963823). Note: nearly all actives have a fitted effect of over 40% in size. Note: potency is the fitted concentration of half-maximal effect. The conditions noted are these: MV4-11 AML viability, CellTiter-Glo luminescence, 72 h; series mostly up to 45 µM. In short, it runs like this:
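Read-out: CellTiter-Glo luminescence. Exposure: 72 hr, 37 C, 5% CO2, 95% humidity. Cells: MV4-11 without SYK inhibitor history, 500/well, qHTS format.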
(In general: Quantitative high-throughput screening tests each substance at several concentrations.)

Assay [3] is described as follows: Viability qHTS for spleen associated tyrosine kinase inhibitor (SYKi) drug resistant MV4-11 cells (AID 1963824). Note: nearly all actives have a fitted effect of over 35% in size. Note: potency is the fitted concentration of half-maximal effect. The conditions noted are these: SYKi-resistant MV4-11 viability, CellTiter-Glo, 72 h; series mostly up to 45 µM. Summed up:
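SYK-inhibitor-resistant MV4-11 AML cells were seeded at 500 per well onto compound and cultured 72 hours (37 °C, 5% CO2). CellTiter-Glo was then added, and after 10 min at room temperature, luminescence gave viability.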

Assay [4] can be described thus: Cellular viability qHTS for adrenocortical cancer (ACC) cell line SW-13 (AID 1963989).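 For activity (max response): cells grown in serum-free medium with ITS supplement; % is set by controls: 0 for no effect and ±100 for the full control effect.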 Note: nearly all actives have a fitted effect of over 65% in size. Note: potency is the fitted concentration of half-maximal effect. As to conditions: SW-13 ACC cells viability, CellTiter-Glo, 48 h; activity (max response): stronger effect = lower value. In short, it runs like this:
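IC50 and maximal-response values come from four-parameter logistic fits of titration data. SW-13 cells in serum-free medium received compounds (up to 46 uM final) for 48 h before CellTiter-Glo luminescence.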

Assay [5] is described as follows: Cellular viability qHTS for adrenocortical cancer (ACC) cell line NCI-H295R (AID 1963990). Note: nearly all actives have a fitted effect of over 60% in size. Note: potency is the fitted concentration of half-maximal effect. As to conditions: CellTiter-Glo ATP luminescence, 48 h; series mostly up to 46.1 µM. In short, it runs like this: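 Adrenocortical carcinoma cells, suspended at 300 000 cells/mL in serum-free DMEM plus ITS, rested overnight before pin transfer of compound. After two days' incubation, ATP-dependent luminescence was recorded and curve-fitted.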

29 compounds from PubChem BioAssay (NCATS) can be followed below.

Each structure is given as a SMILES string. Values joined by “and” are separate entries in the source; they are usually repeats but may differ in a detail not shown here. Equal values may be shown once. Records with an inconclusive call do not appear. Unmarked numbers belong to inactive results. Active and inactive are the calls of the source. Calls come from the whole dose curve; as a rule, active = well fitted curve in the direction sought with a large enough effect; inconclusive = small, poorly fitted or top-dose-only effect, or another doubt; inactive = no such curve, though single readings can be large; an effect the other way counts as inactive or inconclusive.

Chain of Cytochrome P450 3A7 (Homo sapiens) (P24462 whole entry, looked up): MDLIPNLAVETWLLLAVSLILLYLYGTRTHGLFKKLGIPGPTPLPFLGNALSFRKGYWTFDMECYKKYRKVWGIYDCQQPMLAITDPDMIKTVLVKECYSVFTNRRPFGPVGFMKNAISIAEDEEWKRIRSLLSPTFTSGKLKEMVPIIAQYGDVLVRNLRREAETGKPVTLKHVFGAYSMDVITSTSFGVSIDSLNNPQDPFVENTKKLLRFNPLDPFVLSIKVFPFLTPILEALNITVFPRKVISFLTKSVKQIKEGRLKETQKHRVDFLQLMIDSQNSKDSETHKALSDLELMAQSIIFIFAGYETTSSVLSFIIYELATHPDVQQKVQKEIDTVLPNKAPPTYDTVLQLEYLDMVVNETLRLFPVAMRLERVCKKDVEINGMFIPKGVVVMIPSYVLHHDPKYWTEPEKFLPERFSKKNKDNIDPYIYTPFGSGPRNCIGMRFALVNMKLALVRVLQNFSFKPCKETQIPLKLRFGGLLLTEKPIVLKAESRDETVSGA

For the compound `Cc1ccc(=O)n(-c2ccccc2)c1`, the Potency result in assay [1], in assay [2], in assay [3] and in assay [5] was “inactive” in each case. Further, the activity (max response) in assay [4] was 13.5%.
`CCOc1ccccc1OCC1CNCCO1` (stereo not given): the Potency entry in assay [1], in assay [2], in assay [3] and in assay [5] was “inactive” throughout. The activity (max response) in assay [4] was -0.481%.
Consider `Nc1nc(=O)n([C@@H]2O[C@H](CO)[C@@H](O)[C@@H]2F)cc1I`, for which the Potency result in assay [1], in assay [2], in assay [3] and in assay [5] was “inactive” each time. In assay [4], the activity (max response) is 8.37%.
Consider `CCOC(=O)CN1CCCC1=O`, for which the Potency result in assay [1], in assay [2], in assay [3] and in assay [5] was “inactive” throughout. For the same compound, the activity (max response) in assay [4] is 4.08%.
As for `CC1(c2ccccc2)OC(C(=O)O)=CC1=O` (stereo not given), the Potency entry in assay [1], in assay [2], in assay [3] and in assay [5] was “inactive” each time. For the same compound, in assay [4], the activity (max response) was -17.9%.
Take `CN(C)C(=O)Oc1cccc([N+](C)(C)C)c1`: the Potency result in assay [1], in assay [2], in assay [3] and in assay [5] was “inactive” each time. Moreover, the activity (max response) in assay [4] is 16.2%.
Consider `C[C@H]1CN(C[C@H](Cc2ccccc2)C(=O)NCC(=O)O)CC[C@@]1(C)c1cccc(O)c1`, for which the Potency result in assay [1], in assay [2], in assay [3] and in assay [5] was “inactive” throughout. Moreover, the activity (max response) in assay [4] was 8.76%.
Consider `CC(=O)Nc1ccc(C(=O)O)cc1`, for which the Potency entry in assay [1], in assay [2], in assay [3] and in assay [5] was “inactive” throughout. Also, in assay [4], the activity (max response) was 11.7%.
For `O=C1OC(OC(=O)c2cccnc2Nc2cccc(C(F)(F)F)c2)c2ccccc21` (stereo not given), the Potency result in assay [1], in assay [2], in assay [3] and in assay [5] was “inactive” throughout. For the same compound, the activity (max response) in assay [4] is 6.27%.
Regarding `CC(=O)Oc1cccc(C)c1`, the Potency result in assay [1], in assay [2], in assay [3] and in assay [5] was “inactive” in each case. Further, the activity (max response) in assay [4] was 17.7%.
For the compound `CN1CC(=O)NC1=N`, the Potency result in assay [1], in assay [2], in assay [3] and in assay [5] was “inactive” each time. Moreover, in assay [4], the activity (max response) is 5.44%.
Consider `NCC(=O)CCC(=O)O`, for which the Potency entry in assay [1], in assay [2], in assay [3] and in assay [5] was “inactive” in each case. In addition, the activity (max response) in assay [4] was 16.5%.
As for `O=C(O)CCCCCCCC(=O)O`, the Potency entry in assay [1], in assay [2], in assay [3] and in assay [5] was “inactive” in each case. Also, the activity (max response) in assay [4] is 10.6%.
In the case of `O=C(O)[C@H](CC(=O)N1C[C@H]2CCCC[C@H]2C1)Cc1ccccc1`, the Potency entry in assay [1], in assay [2], in assay [3] and in assay [5] was “inactive” in each case. The activity (max response) in assay [4] is 1.52%.
Turning to `O=C(O)COc1nn(Cc2ccccc2)c2ccccc12`, the Potency result in assay [1], in assay [2], in assay [3] and in assay [5] was “inactive” throughout. Also, the activity (max response) in assay [4] was 10.3%.
Turning to `O=c1ccn([C@@H]2O[C@H](CO)[C@@H](O)[C@H]2O)c(=O)[nH]1`, the Potency entry in assay [1], in assay [2], in assay [3] and in assay [5] was “inactive” in each case. Moreover, in assay [4], the activity (max response) is -5.6%.
For the compound `CC(=O)NCc1c(I)c(NC(C)=O)c(I)c(C(=O)O)c1I`, the Potency entry in assay [1], in assay [2], in assay [3] and in assay [5] was “inactive” in each case. For the same compound, the activity (max response) in assay [4] was 13.2%.
For `O=C(O)c1ccccc1OP(=O)(O)O`, the Potency entry in assay [1], in assay [2], in assay [3] and in assay [5] was “inactive” throughout. In assay [4], the activity (max response) is 16.4%.
`O=C(O)CP(=O)(O)O`: the Potency result in assay [1], in assay [2], in assay [3] and in assay [5] was “inactive” each time. In assay [4], the activity (max response) was 1.41%.
As to `Cn1c(=O)c2c(ncn2CC2OCCO2)n(C)c1=O`, the Potency entry in assay [1], in assay [2], in assay [3] and in assay [5] was “inactive” throughout. Moreover, the activity (max response) in assay [4] is 8.06% and -6.96%.
With `C=CC(=O)Nc1cccc(Nc2nc(Nc3ccc(N4CCN(C(C)=O)CC4)cc3OC)ncc2C(F)(F)F)c1`, the Potency result in assay [1] is “inactive”. Besides, the Potency in assay [2] is 1.64 µM (active) and 1.05 µM (active); in assay [3], 1.84 µM (active) and 1.86 µM (active); in assay [4], 2.24 µM (active); in assay [5] it was 3.55 µM (active).
For `CCCN1CCN(c2ccc(C(=O)NC3(C(=O)NCC#N)CCCCC3)cc2)CC1`, the Potency result in assay [1], in assay [2], in assay [3] and in assay [5] was “inactive” in each case. Also, the activity (max response) in assay [4] was -11.1%.
Turning to `CNC(=O)CN(CCN(CCN(CC(=O)[O-])CC(=O)NC)CC(=O)[O-])CC(=O)[O-].O.[Gd+3]`, the Potency result in assay [1], in assay [2], in assay [3] and in assay [5] was “inactive” in each case. In addition, the activity (max response) in assay [4] was -4.04%.
For `CC(C(=O)O)c1ccc2c(c1)Cc1cccnc1O2` (stereo not given), the Potency entry in assay [1], in assay [2], in assay [3] and in assay [5] was “inactive” throughout. For the same compound, the activity (max response) in assay [4] is -0.725%.
Turning to `CCCCCCCCCCCCCCCCCCN(C)C`, the Potency entry in assay [1], in assay [2], in assay [3] and in assay [5] was “inactive” throughout. The activity (max response) in assay [4] is -1.14%.
Take `C[N+](C)(C)CCOC(=O)CCC(=O)OCC[N+](C)(C)C`: the Potency entry in assay [1], in assay [2], in assay [3] and in assay [5] was “inactive” in each case. The activity (max response) in assay [4] was 11.2%.
For the compound `CC(=O)Nc1nnc(S(N)(=O)=O)s1`, the Potency entry in assay [1], in assay [2], in assay [3] and in assay [5] was “inactive” in each case. Moreover, in assay [4], the activity (max response) was 5.04%.
For the compound `CN(C)CCOC(C)(c1ccccc1)c1ccccn1` (stereo not given), the Potency entry in assay [1], in assay [2], in assay [3] and in assay [5] was “inactive” throughout. The activity (max response) in assay [4] was 14.2%.
`CO/N=C(/C(=O)N[C@@H]1C(=O)N2C(C(=O)[O-])=C(C[n+]3ccn4ncccc43)CS[C@H]12)c1nsc(N)n1`: the Potency result in assay [1], in assay [2], in assay [3] and in assay [5] was “inactive” each time. The activity (max response) in assay [4] is -7.2%.
